Results as given in PubChem BioAssay AID1159580 (chemical genetic matrix, 2015).
Values joined by “and” are separate entries in the source; they are usually repeats but may differ in a detail not shown here. Equal values may be shown once. About 2,000 (36%) of roughly 5,500 compounds were called active. About 18% were inconclusive and are not listed. Cut-off read from the data, not from the text of the source: active = normalized growth mostly below about 0.91 (no sharp cut-off); inconclusive = no clear call, values can overlap the other calls; inactive = mostly above about 0.92. Some of the results follow.

Assay: chemical genetic growth profiling, strain panel (AID 1159580);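 note: tested at 20 µM; growth read once vehicle control cultures reached saturation at 30 °C; 1 = growth at the plate median or of vehicle wells; lower values mean less growth of the strain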
Conditions: S. cerevisiae deletion strains, growth OD
[1] = locus YPL055C, strain LGE1, active compounds read low
[2] = locus YPL241C, strain CIN2, active compounds read low

Measured: normalized growth

Cc1cc(C)c(NC(=O)C[C@H](CC(=O)O)c2cccc3ccccc23)c(C(=O)N2CCC3(CCCC3)CC2)c1
inactive: locus YAL040C, strain CLN3, active compounds read low 1.01 | locus YCL061C, strain MRC1 (second series), active compounds read low 0.986 | locus YDR363W, strain ESC2, active compounds read low 0.973 | locus YER002W, strain NOP16, active compounds read low 0.975 | locus YGR078C, strain PAC10, active compounds read low 0.972 | locus YGR229C, strain SMI1, active compounds read low 1.01 | locus YMR263W, strain SAP30, active compounds read low 0.995 | locus YNL175C, strain NOP13, active compounds read low 0.976 | locus YNL197C, strain WHI3, active compounds read low 0.964 | locus YNL224C, strain SQS1, active compounds read low 0.977 | locus YNL322C, strain KRE1, active compounds read low 0.99 | locus YOR083W, strain WHI5 (second series), active compounds read low 0.977 | [1] 0.972 | [2] 0.987

CC(C)(C#N)O[C@@H]1O[C@H](CO)[C@@H](O)[C@H](O)[C@H]1O
inactive: locus YAL013W, strain DEP1, active compounds read low 1 | locus YAL021C, strain ccr4, active compounds read low 1.01 | locus YAL026C, strain drs2, active compounds read low 1 | locus YAL030W, strain snc1, active compounds read low 1 | locus YBL061C, strain skt5, active compounds read low 0.998 | locus YBR009C, strain hhf1, active compounds read low 1 | locus YBR021W, strain FUR4, active compounds read low 1.1 | locus YBR023C, strain chs3, active compounds read low 1 | locus YBR171W, strain sec66, active compounds read low 1.01 | locus YBR229C, strain ROT2, active compounds read low 0.997 | locus YBR231C, strain swc5, active compounds read low 0.998 | locus YBR279W, strain paf1, active compounds read low 1.01 | locus YCL011C, strain gbp2, active compounds read low 1.01 | locus YCL016C, strain dcc1, active compounds read low 1 | locus YCL029C, strain bik1, active compounds read low 0.993 | locus YCL069W, strain vba3, active compounds read low 0.997 | locus YCR088W, strain abp1, active compounds read low 1.01 | locus YDL005C, strain med2, active compounds read low 0.993 | locus YDL035C, strain GPR1, active compounds read low 1.02 | locus YDL040C, strain nat1, active compounds read low 1.01 | locus YDL074C, strain BRE1, active compounds read low 1.02 | locus YDL101C, strain DUN1, active compounds read low 1.01 | locus YDL185W, strain tfp1, active compounds read low 0.983 | locus YDL192W, strain arf1, active compounds read low 0.988 | locus YDR001C, strain nth1, active compounds read low 1.01 | locus YDR069C, strain doa4, active compounds read low 1.03 | locus YDR101C, strain arx1, active compounds read low 0.997 | locus YDR137W, strain rgp1, active compounds read low 1.02 | locus YDR150W, strain NUM1, active compounds read low 1.02 | locus YDR159W, strain sac3, active compounds read low 0.965 | locus YDR162C, strain NBP2, active compounds read low 1.05 | locus YDR195W, strain ref2 0.98 | locus YDR297W, strain sur2, active compounds read low 1.01 | locus YDR318W, strain mcm21, active compounds read low 1 | locus YDR334W, strain swr1, active compounds read low 1 | locus YDR335W, strain msn5, active compounds read low 1 | locus YDR388W, active compounds read low 0.992 | locus YDR392W, strain spt3, active compounds read low 1.02 | locus YDR502C, strain sam2, active compounds read low 0.998 | locus YEL003W, strain gim4, active compounds read low 1.01 | locus YEL037C, strain rad23, active compounds read low 1.01 | locus YEL061C, strain CIN8 (second series), active compounds read low 1.02 | locus YEL061C, strain CIN8, active compounds read low 1 | locus YER015W, strain faa2, active compounds read low 0.998 | locus YER016W, strain bim1, active compounds read low 0.999 | locus YER110C, active compounds read low 0.985 | locus YER111C, strain swi4, active compounds read low 1.01 | locus YER155C, strain BEM2 (second series), active compounds read low 1.02 | locus YER155C, strain BEM2, active compounds read low 0.99 | locus YER167W, strain BCK2, active compounds read low 1.01 | locus YFR010W, strain ubp6, active compounds read low 1.01 | locus YGL078C, strain dbp3, active compounds read low 0.989 | locus YGL086W, strain mad1, active compounds read low 0.997 | locus YGL167C, strain pmr1, active compounds read low 1 | locus YGL173C, strain kem1, active compounds read low 1 | locus YGL227W, strain vid30, active compounds read low 1 | locus YGL240W, strain doc1, active compounds read low 1.01 | locus YGL248W, strain PDE1, active compounds read low 1.01 | locus YGL253W, strain hxk2, active compounds read low 1 | locus YGR135W, strain pre9, active compounds read low 0.975 | locus YGR252W, strain gcn5, active compounds read low 0.979 | locus YHR013C, strain ard1, active compounds read low 0.996 | locus YHR027C, strain rpn1, active compounds read low 0.984 | locus YHR030C, strain SLT2, active compounds read low 0.997 and 1.06 | locus YHR079C, strain IRE1 (second series), active compounds read low 0.994 | locus YHR079C, strain IRE1, active compounds read low 1.07 | locus YHR094C, strain hxt1, active compounds read low 0.984 | locus YHR129C, strain ARP1, active compounds read low 1 | locus YHR142W, strain chs7, active compounds read low 1 | locus YHR200W, strain rpn10, active compounds read low 0.995 | locus YIL066C, strain RNR3, active compounds read low 1.02 | locus YIL073C, strain SPO22, active compounds read low 1 | locus YIL125W, strain kgd1, active compounds read low 1 | locus YIR030C, strain dcg1, active compounds read low 0.998 | locus YJL092W, strain hpr5, active compounds read low 1 | locus YJL095W, strain BCK1 (second series), active compounds read low 1.01 | locus YJL095W, strain BCK1, active compounds read low 1.05 and 0.974 | locus YJL115W, strain asf1, active compounds read low 0.999 | locus YJL129C, strain trk1, active compounds read low 1.03 | locus YJL134W, strain LCB3, active compounds read low 0.993 | locus YJL154C, strain vps35, active compounds read low 1.01 | locus YJL164C, strain tpk1, active compounds read low 1 | locus YJL166W, strain qcr8, active compounds read low 1.01 | locus YJL168C, strain set2, active compounds read low 1 | locus YJL187C, strain SWE1 (second series), active compounds read low 1.03 | locus YJL187C, strain SWE1, active compounds read low 1 | locus YJR043C, strain POL32, active compounds read low 1.02 | locus YJR066W, strain TOR1, active compounds read low 0.981 | locus YJR075W, strain HOC1, active compounds read low 1.02 | locus YKL009W, strain mrt4, active compounds read low 0.982 | locus YKL068W, active compounds read low 0.998 | locus YKL085W, strain MDH1 (second series), active compounds read low 1.01 | locus YKL085W, strain MDH1, active compounds read low 1.01 | locus YKL160W, strain elf1, active compounds read low 1 | locus YKL190W, strain CNB1, active compounds read low 1.02 | locus YKR001C, strain vps1, active compounds read low 1 | locus YKR026C, strain gcn3, active compounds read low 0.997 | locus YKR091W, strain srl3, active compounds read low 1 | locus YLL001W, strain dnm1, active compounds read low 1.01 | locus YLL026W, active compounds read low 0.99 | locus YLL041C, strain sdh2, active compounds read low 1.01 | locus YLR027C, strain aat2, active compounds read low 1 | locus YLR039C, strain RIC1, active compounds read low 1.05 | locus YLR058C, strain SHM2, active compounds read low 1.01 | locus YLR102C, strain apc9, active compounds read low 0.983 | locus YLR113W, strain HOG1, active compounds read low 0.999 | locus YLR221C, strain rsa3, active compounds read low 1.03 | locus YLR258W, strain gsy2, active compounds read low 1.01 | locus YLR262C, strain YPT6 (second series), active compounds read low 1.01 | locus YLR262C, strain YPT6, active compounds read low 1.07 | locus YLR268W, strain sec22, active compounds read low 1 | locus YLR320W, strain mms22, active compounds read low 0.999 | locus YLR330W, strain CHS5, active compounds read low 0.994 | locus YLR342W, strain FKS1 (second series), active compounds read low 1.02 | locus YLR342W, strain FKS1, active compounds read low 1 | locus YLR357W, strain rsc2, active compounds read low 0.971 | locus YLR370C, strain arc18, active compounds read low 1 | locus YLR371W, strain rom2, active compounds read low 0.982 | locus YLR384C, strain iki3, active compounds read low 0.986 | locus YLR418C, strain cdc73, active compounds read low 1.01 | locus YML016C, strain PPZ1, active compounds read low 0.987 | locus YML032C, strain rad52, active compounds read low 1.01 | locus YML120C, strain ndi1, active compounds read low 0.994 | locus YML124C, strain tub3, active compounds read low 0.994 | locus YMR058W, strain fet3, active compounds read low 0.999 | locus YMR078C, strain ctf18, active compounds read low 0.976 | locus YMR125W, strain sto1, active compounds read low 1 | locus YMR129W, active compounds read low 0.996 | locus YMR205C, strain PFK2, active compounds read low 1.02 | locus YMR223W, strain ubp8, active compounds read low 0.984 | locus YMR231W, strain pep5, active compounds read low 0.996 | locus YMR307W, strain GAS1, active compounds read low 0.96 | locus YNL067W, strain RPL9B, active compounds read low 1.04 | locus YNL071W, strain lat1, active compounds read low 1.01 | locus YNL183C, strain NPR1, active compounds read low 0.973 | locus YNL209W, strain ssb2, active compounds read low 1.01 | locus YNL233W, strain BNI4, active compounds read low 1.02 | locus YNL248C, strain rpa49, active compounds read low 0.984 | locus YNL250W, strain rad50, active compounds read low 0.978 | locus YNL271C, strain bni1, active compounds read low 0.987 | locus YNL298W, strain CLA4, active compounds read low 0.987 | locus YNL307C, strain MCK1, active compounds read low 1.02 | locus YNL322C, strain KRE1 (second series), active compounds read low 0.993 | locus YNR049C, strain mso1, active compounds read low 1 | locus YNR052C, strain pop2, active compounds read low 0.984 | locus YOL006C, strain TOP1, active compounds read low 1.06 | locus YOL012C, strain htz1 0.871 | locus YOL147C, strain pex11, active compounds read low 0.995 | locus YOR001W, strain rrp6, active compounds read low 1.01 | locus YOR061W, strain CKA2, active compounds read low 0.997 | locus YOR069W, strain VPS5, active compounds read low 0.99 | locus YOR070C, strain gyp1, active compounds read low 1.01 | locus YOR080W, strain dia2, active compounds read low 1.01 | locus YOR083W, strain WHI5, active compounds read low 1.01 | locus YOR106W, strain vam3, active compounds read low 1.04 | locus YOR136W, strain idh2, active compounds read low 0.985 | locus YOR144C, strain elg1, active compounds read low 0.997 | locus YOR184W, strain ser1, active compounds read low 1.03 | locus YOR231W, strain MKK1, active compounds read low 1.01 | locus YOR265W, strain rbl2, active compounds read low 1.01 | locus YOR270C, strain vph1, active compounds read low 1.22 | locus YOR290C, strain snf2, active compounds read low 1.02 | locus YOR316C, strain cot1, active compounds read low 0.983 | locus YPL051W, strain arl3, active compounds read low 1.01 | [1] 1.06 | locus YPL078C, strain atp4, active compounds read low 1.01 | locus YPL106C, strain sse1, active compounds read low 0.985 | locus YPL240C, strain hsp82, active compounds read low 0.995 | [2] 1.01 | locus YPL256C, strain CLN2, active compounds read low 1.06 | locus YPR119W, strain clb2, active compounds read low 0.996 | locus YPR141C, strain kar3, active compounds read low 0.982 | locus YPR163C, strain tif3, active compounds read low 0.997 | locus YPR167C, strain met16, active compounds read low 1.01 | strain wtn01, active compounds read low 0.984
